In PubChem BioAssay (Tox21):
Inconclusive results are not listed. Calls of active or inactive are those of the source. The call rests on the fitted dose curve.

experiment: qHTS assay to identify small molecule agonists of the hypoxia (HIF-1) signaling pathway - cell viability counter screen (AID 1224844); conditions: HRE-bla ME-180 viability, CellTiter-Glo luminescence, 17 h; series mostly up to 76.8 µM; activity change, negative = cytotoxicity: at the top concentration; further: nearly all actives have a fitted effect of over 50% in size
How it was run: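 HRE-bla ME-180 cells, 2,000/well in 0.5% dialyzed FBS medium, treated 17 h at 37C with compounds. Viability read in the same wells as the bla reporter, by CellTiter-Glo luminescence after 30 min at room temperature.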
On the % scale 0 is the no-effect control and ±100 the full control effect; potency means the concentration at half of the fitted maximal effect.

Structure (SMILES) | activity change, negative = cytotoxicity | Potency
N=c1ccn2c(n1)O[C@H]1[C@H](O)[C@@H](CO)O[C@H]12 | -11.6% (inactive) | –
CC(C)Cc1ccc(C(C)C(=O)OCc2ccccn2)cc1 (centres undefined) | -0.174% [at 35.3 µM] (inactive) | –
CC1=CC=C(C(C)C)CC1 | 6.65% (inactive) | –
CN1CCN(C(c2ccccc2)c2ccccc2)CC1 | 22.9% [at 35.3 µM] (inactive) | –
C/C(=C(\CCOP(=O)(O)O)SC(=O)c1ccccc1)N(C=O)Cc1cnc(C)nc1N | -1.24% [at 6.97 µM] (inactive) | –
C=C(C)C(=O)OCCOCC | 14.7% (inactive) | –
CCOC(=O)COC(=O)c1cc(Oc2ccc(C(F)(F)F)cc2Cl)ccc1[N+](=O)[O-] | 17.8% (inactive) | –
COc1ccc(C(=O)c2ccc(OC)cc2O)c(O)c1 | 1.26% (inactive) | –
C[N+]1(C)CCC(OC(=O)C(O)(c2ccccc2)C2CCCC2)C1 (centres undefined) | 1.77% [at 35.3 µM] (inactive) | –
O=C(O)c1ccc(-n2nc(-c3ccccc3O)nc2-c2ccccc2O)cc1 | -24% [at 35.3 µM] (inactive) | –
CCOc1ccc(O)cc1 | -10% (inactive) | –
CN(Cc1ccc(C(C)(C)C)cc1)Cc1cccc2ccccc12 | -26.6% [at 35.3 µM] (inactive) | –
CC(=O)c1ccc2c(c1)N(CCCN(C)C)c1ccccc1S2 | -14.9% [at 35.3 µM] (inactive) | –
CCCn1cnc2c1c(=O)n(CCCCC(C)=O)c(=O)n2C | 0.524% [at 35.3 µM] (inactive) | –
CCCC(=O)Nc1ccc(O)c(C(C)=O)c1 | 8.69% [at 35.3 µM] (inactive) | –
CC(C)CC(=O)C1C(=O)c2ccccc2C1=O | -10.2% (inactive) | –
CN(C)c1ccc(CCO)cc1 | 8.5% (inactive) | –

Structure (SMILES) | activity change, negative = cytotoxicity | Potency
CCN(CC)CCOC(=O)C(c1ccccc1)C1CCCCC1 (centres undefined) | -13.9% [at 35.3 µM] (inactive) | –
Cc1ccc(C(=O)Oc2ccc(C(O)CNC(C)(C)C)cc2OC(=O)c2ccc(C)cc2)cc1 (centres undefined) | 7.77% [at 35.3 µM] (inactive) | –
CCCCCCCCCCCCCCCCCCOS(=O)(=O)O | – | 38.9 µM (active)
Cc1[nH]c(C)c(Cl)c(=O)c1Cl | 12.4% [at 15.8 µM] (inactive) | –
C/C=C/C=C/CO | -6.9% (inactive) | –
COc1cc(Cl)c(OC)cc1N | -38.4% (inactive) | –
Nc1c(CC(=O)O)cccc1C(=O)c1ccc(Br)cc1 | 3.17% [at 35.3 µM] (inactive) | –
CCCCCCCCCc1ccc(OCCOCCO)cc1 | -26.2% [at 35.3 µM] (inactive) | –
Brc1c2ccccc2c(Br)c2ccccc12 | -13.7% [at 6.97 µM] (inactive) | –
CNCCCCOc1ccccc1Cc1ccccc1 | -0.887% [at 35.3 µM] (inactive) | –
Brc1c2ccccc2cc2ccccc12 | -24.1% (inactive) | –
Cc1ccc(N=Nc2c(O)c(C(=O)O)cc3ccccc23)c(S(=O)(=O)O)c1 | -13.9% [at 35.3 µM] (inactive) | –
CCCCC(CC)COC(=O)COc1ccc(Cl)cc1Cl (centres undefined) | 0.275% (inactive) | –
O=C(CS)Nc1ccccc1 | -0.893% [at 35.3 µM] (inactive) | –
O=C(O)c1ccccc1Cl | -20.1% (inactive) | –
CC(=O)OC[C@H]1O[C@@H](n2ncc(=O)[nH]c2=O)[C@H](OC(C)=O)[C@@H]1OC(C)=O | -19% [at 35.3 µM] (inactive) | –
Clc1ccc2c(c1)CCc1cccnc1C2=C1CCNCC1 | -29.5% [at 35.3 µM] (inactive) | –
